Screening data (PubChem BioAssay)
An excerpt weighted towards active compounds, which were near 6.6% of everything screened.
TGFb SMAD3 inh = qHTS for Inhibitors of TGF-b. Potency, µM (doses to about 46.1 µM), inactives show at the highest dose activity, negative = inhibition, actives largely listed as inhibitors. 410,000 compounds, 1.2% hits. HepG2 CAGA-GFP TGF-b/SMAD3 reporter, GFP fluorescence, 18 h; TGF-beta stimulated, 500 pg/mL final; also: % is scaled to controls: 0 for no effect and ±100 for the full control effect; nearly all actives have a fitted effect of over 65% in size
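HEPG2 CAGA-GFP, 1000 cells/well; 2 h settle, 37 C; cpd via pin tool; TGF-b 500 pg/mL final; 18 h, 37 C; GFP imaging ex488/em500-530; %Activity normalised to -TGF-b and +DMSO controls; CRC fit, curve class.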
KB-3-1 tox = qHTS assay for MDR1-selective chemotherapeutics: Primary screen using the parental adenocarcinoma cell KB-3-1; KB-3-1 viability, CellTiter-Glo ATP luminescence, 72 h; Potency, µM (series often up to 46.1 µM), actives largely listed as cytotoxic; 400,000 compounds, 1.4% hits; also: % is scaled to controls: 0 for no effect and ±100 for the full control effect; nearly all actives have a fitted effect of over 60% in size
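Cells are dispensed, compounds pinned in, plates held at 37 °C for 72 h, then CellTiter-Glo is added and luminescence read after 10 minutes. Cell line: parental KB-3-1 in phenol-red-free DMEM, 10% FBS.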
HepG2 viability = qHTS for Inhibitors of TGF-b: Cytotox Counterscreen | HepG2 CAGA-GFP viability, ATP luminescence, 18 h | Potency, µM (titrated, usually from 46.1 µM), for inactives: at the highest dose activity change, negative = cytotoxicity, hits mostly cytotoxic | 410,000 compounds, 0.76% hits | AID 588856, 2011
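HepG2 CAGA-GFP cells (1000/well, DMEM with 1% FBS) received compound, then TGF-beta at 500 pg/mL final, and were incubated 18 hours at 37 degrees C. Viability was read by CellTiter-Glo luminescence. Media-only wells were set as complete cell-killing and DMSO as no toxicity.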
HT1080 IDH1KD tx = qHTS for induction of synthetic lethality in tumor cells producing 2HG: qHTS for the HT-1080-IDH1KD cell line. HT-1080 IDH1 knockdown viability, ATP luminescence, 48 h. 360,000 compounds, 2% hits. Potency, µM (highest dose often 46.1 µM), without a hit: at the highest dose activity, negative = toxicity, usual class: cytotoxic. AID 686971, 2013;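 also: 0% = DMSO wells and -100% = cell-free medium wells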
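After a 2 h attachment period, IDH1KD HT-1080 cells took pin-transferred compound for 48 h at 37 °C; ATP-based luminescence after 10 min room-temperature reagent incubation reported viability.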
KB-V1 MDR tox = qHTS assay for MDR1-selective chemotherapeutics: Primary screen using the drug-selected MDR subline cells KB-V1; KB-V1 MDR cells viability, CellTiter-Glo, 72 h; Potency, µM (titrated, usually from 46.1 µM), actives largely listed as cytotoxic; 400,000 compounds, 3.4% hits; AID 1347076, 2019; also: % is scaled to controls: 0 for no effect and ±100 for the full control effect; nearly all actives have a fitted effect of over 60% in size
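KB-V1 MDR subline cells in DMEM (phenol-red free, 10% FBS) exposed to compounds in qHTS concentration series for 72 h at 37 degrees C. Viability read by CellTiter-Glo luminescence; concentration-effect curves fitted after normalization and correction.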
HT1080NT lethal = qHTS for induction of synthetic lethality in tumor cells producing 2HG: qHTS for the HT-1080-NT fibrosarcoma cell line | 360,000 compounds, 1.6% hits | Potency, µM (series often up to 46.1 µM), for the others: at the highest dose activity, negative = less viability, usual class: cytotoxic | HT-1080-NT fibrosarcoma viability, CellTiter-Glo ATP luminescence, 48 h;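 also: NT is the 2HG producing partner of a matched IDH1 knockdown line; 0% = DMSO-treated cells and -100% = media-only wells without cells; nearly all actives have a fitted effect of over 55% in size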
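HT-1080-NT; 750 cells/well; 5% FBS RPMI; 48 h compound, 37 degrees C; CellTiter-Glo luminescence; curve fitting and curve-class assignment.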
An asterisk follows results filed as active; [ ] = dose if it differs, or a comment. Calls follow the shape of the dose curve; as a rule, active = well fitted curve in the direction sought with a large enough effect; inconclusive = small, poorly fitted or top-dose-only effect, or another doubt; inactive = no such curve, though single readings can be large; an effect the other way counts as inactive or inconclusive. Potency is read from the fitted curve at half-maximal effect.

Results for CC(=O)N1CC(C(=O)Nc2ccc3c(c2)OCO3)Oc2ccccc21 (configuration not stated) ?
TGFb SMAD3 inh: 7.5%; KB-3-1 tox: inactive; HepG2 viability: 0.2%; HT1080 IDH1KD tx: 9.5%; KB-V1 MDR tox: 20.6µM*; HT1080NT lethal: -3.6%

Results for O=C1CC(c2ccccc2)Sc2ccccc2N1Cc1ccccc1F (configuration not stated) ?
TGFb SMAD3 inh: inconclusive; KB-3-1 tox: inconclusive; HepG2 viability: -31.1%; KB-V1 MDR tox: inconclusive

How did COc1ccc([N+](=O)[O-])cc1NC(=O)C(C)N(C)Cc1cccc(OC)c1OC (configuration not stated) do in these assays?
TGFb SMAD3 inh: 1.0%; KB-3-1 tox: inactive; HepG2 viability: 2.1%; HT1080 IDH1KD tx: -0.8%; KB-V1 MDR tox: 8.2µM*; HT1080NT lethal: 3.7%

What do the screens show for `COc1ccc(CNC(=O)CCC2N=C3c4ccccc4N=C(SCC(=O)NCCc4ccc(OC)c(OC)c4)N3C2=O)cc1` (configuration not stated)?
TGFb SMAD3 inh: -1.8%; KB-3-1 tox: inactive; HepG2 viability: -5.9%; KB-V1 MDR tox: inconclusive

Results for COc1cccc(CN(C)C(=O)CSc2nc3ccccc3[nH]2)c1OC ?
TGFb SMAD3 inh: 12.9%; KB-3-1 tox: inactive; HepG2 viability: 0.9%; HT1080 IDH1KD tx: 0.5%; KB-V1 MDR tox: 16.4µM*; HT1080NT lethal: 1.3%

Results for Cc1csc(N/N=C/c2ccccn2)n1 ?
TGFb SMAD3 inh: inconclusive; KB-3-1 tox: inconclusive; HepG2 viability: -27.3%; HT1080 IDH1KD tx: inconclusive; KB-V1 MDR tox: inconclusive; HT1080NT lethal: inconclusive

What do the screens show for `O=C(Cn1nc(-c2ccccc2)c2cnc3ccccc3c21)Nc1ccccc1`?
TGFb SMAD3 inh: 14.7%; KB-3-1 tox: inactive; HepG2 viability: 2.3%; KB-V1 MDR tox: inactive

How did O=C(CSc1ccccc1C(=O)NCc1ccccc1)NC12CC3CC(CC(C3)C1)C2 do in these assays?
TGFb SMAD3 inh: inconclusive; KB-3-1 tox: inconclusive; HepG2 viability: -6.7%; HT1080 IDH1KD tx: -2.1%; KB-V1 MDR tox: 5.8µM*; HT1080NT lethal: -9.0%

What do the screens show for `CCc1ccc(-c2cc(C(=O)N/N=C/c3c[nH]c4ccccc34)[nH]n2)cc1`?
TGFb SMAD3 inh: inconclusive; KB-3-1 tox: inconclusive; HepG2 viability: -73.2%; HT1080 IDH1KD tx: 3.66µM*; KB-V1 MDR tox: inconclusive; HT1080NT lethal: 5.17µM*

What do the screens show for `COc1ccccc1N=Nc1ccc(O)c2ncccc12`?
TGFb SMAD3 inh: inconclusive; KB-3-1 tox: inactive; HepG2 viability: -9.9%; HT1080 IDH1KD tx: inconclusive; KB-V1 MDR tox: inconclusive; HT1080NT lethal: inconclusive

How did CN(Cc1cccs1)C(=O)c1cccc(S(=O)(=O)N2CCCCCC2)c1 do in these assays?
TGFb SMAD3 inh: -5.2%; KB-3-1 tox: inactive; HepG2 viability: 4.8%; HT1080 IDH1KD tx: 7.1%; KB-V1 MDR tox: 18.4µM*; HT1080NT lethal: 0.8%

Results for CC1(Cc2cc(Cl)ccc2C(F)(F)F)C(=O)Nc2ccc(OC(F)(F)F)cc21 (configuration not stated) ?
TGFb SMAD3 inh: inconclusive; KB-3-1 tox: inactive; HepG2 viability: -100.6%; HT1080 IDH1KD tx: 20.6µM*; KB-V1 MDR tox: inconclusive; HT1080NT lethal: inconclusive

Results for Cc1[nH]c2ccccc2c1C(=O)C(=O)Nc1ccc2c(c1)OCCO2 ?
TGFb SMAD3 inh: 6.3%; KB-3-1 tox: inactive; HepG2 viability: 4.8%; HT1080 IDH1KD tx: -2.9%; KB-V1 MDR tox: inactive; HT1080NT lethal: -4.5%

How did COc1cc(Br)cc(CN2CCN(C/C=C/c3ccccc3)CC2)c1O do in these assays?
TGFb SMAD3 inh: -14.2%; KB-3-1 tox: inactive; HepG2 viability: -32.5%; HT1080 IDH1KD tx: inconclusive; KB-V1 MDR tox: inactive; HT1080NT lethal: -13.0%

What do the screens show for `COc1cccc(N2C(=O)CSC23C(=O)N(CC(=O)Nc2cccc(Cl)c2)c2ccccc23)c1` (configuration not stated)?
TGFb SMAD3 inh: -23.5%; KB-3-1 tox: inactive; HepG2 viability: -17.6%; KB-V1 MDR tox: inconclusive

Results for COc1ccc2c(c1)c1c(c(=O)n(-c3ccccc3)c(=O)n1CC(=O)Nc1ccc(F)cc1)n2C ?
TGFb SMAD3 inh: -10.9%; KB-3-1 tox: inactive; HepG2 viability: -31.6%; KB-V1 MDR tox: inactive

What do the screens show for `COc1ccccc1N1CCN(c2ccc(NC(=O)c3ccc(C)cc3)cc2C(=O)O)CC1`?
TGFb SMAD3 inh: -14.2%; KB-3-1 tox: inactive; HepG2 viability: 6.1%; KB-V1 MDR tox: inactive

How did Cn1ncc2c(NCc3ccco3)ncnc21 do in these assays?
TGFb SMAD3 inh: 0.8%; KB-3-1 tox: inactive; HepG2 viability: -15.8%; KB-V1 MDR tox: inactive

What do the screens show for `Cc1ccc(NC(=O)c2ccc(C)c(S(=O)(=O)N3CCCCCC3)c2)cc1`?
TGFb SMAD3 inh: -13.3%; KB-3-1 tox: inconclusive; HepG2 viability: -11.9%; KB-V1 MDR tox: 20.6µM*

What do the screens show for `Cc1ccc(S(=O)(=O)Nc2cccc(Cl)c2)cc1NC(=O)C1CC1`?
TGFb SMAD3 inh: -24.4%; KB-3-1 tox: inconclusive; HepG2 viability: -9.7%; HT1080 IDH1KD tx: -2.9%; KB-V1 MDR tox: 20.6µM*; HT1080NT lethal: -0.7%

What do the screens show for `Cc1cccc(C(C)C)c1-n1nnnc1-c1ccccc1`?
TGFb SMAD3 inh: 3.2%; KB-3-1 tox: inactive; HepG2 viability: -21.5%; HT1080 IDH1KD tx: -8.8%[9.24 µM]; KB-V1 MDR tox: inactive; HT1080NT lethal: -25.4%

Results for COc1ccc(-n2c(COc3ccc(C)cc3)nnc2SCc2ccc(C#N)cc2)cc1 ?
TGFb SMAD3 inh: -25.8%; KB-3-1 tox: inactive; HepG2 viability: 6.9%; HT1080 IDH1KD tx: inconclusive; KB-V1 MDR tox: 6.51µM*; HT1080NT lethal: -14.0%

What do the screens show for `COc1ccc(-c2nnc(SCC(=O)Nc3cccc(C(F)(F)F)c3)s2)cc1`?
TGFb SMAD3 inh: -11.2%; KB-3-1 tox: inactive; HepG2 viability: -3.5%; KB-V1 MDR tox: inactive

What do the screens show for `O=[N+]([O-])c1ccc(-c2cnc(SC(c3ccccc3)c3ccccc3)[nH]2)cc1`?
TGFb SMAD3 inh: inconclusive; KB-3-1 tox: inconclusive; HepG2 viability: 5.9%; HT1080 IDH1KD tx: 20.6µM*; KB-V1 MDR tox: inconclusive; HT1080NT lethal: 23.1µM*
